Results published in PubChem BioAssay AID1159580 (chemical genetic matrix, 2015).
Screen size: about 5,500 compounds; about 2,000 (36%) were called active. About 18% were inconclusive and are not listed. No stated cut-off is given here; in the data, active means normalized growth mostly below about 0.91 (no sharp cut-off); inconclusive means no clear call, values can overlap the other calls; inactive means mostly above about 0.92. The list shows a part of the results.

Test: chemical genetic growth profiling, strain panel (AID 1159580);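 further: tested at 20 µM; growth read once vehicle control cultures reached saturation at 30 °C; 1 = growth at the plate median or of vehicle wells; lower values mean less growth of the strain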
Details: growth OD

Measured: normalized growth

C[C@@H]1C(=O)O[C@H]2[C@H]1CC[C@@]1(C)C=CC(=O)[C@@]3(C)O[C@@]213
inactive: S. cerevisiae deletion strains, locus YKL009W, strain mrt4, hits give low values 1.03 | S. cerevisiae deletion strains, locus YKL068W, hits give low values 1.01 | S. cerevisiae deletion strains, locus YKL085W, strain MDH1 (second series), hits give low values 1.01 | S. cerevisiae deletion strains, locus YKL085W, strain MDH1, hits give low values 1.01 | S. cerevisiae deletion strains, locus YKL160W, strain elf1, hits give low values 0.963 | S. cerevisiae deletion strains, locus YKL190W, strain CNB1, hits give low values 1.01 | S. cerevisiae deletion strains, locus YKR001C, strain vps1, hits give low values 1 | S. cerevisiae deletion strains, locus YKR026C, strain gcn3, hits give low values 1.01 | S. cerevisiae deletion strains, locus YKR091W, strain srl3, hits give low values 1 | S. cerevisiae deletion strains, locus YLL001W, strain dnm1, hits give low values 1.02 | S. cerevisiae deletion strains, locus YLL026W, hits give low values 1.01 | S. cerevisiae deletion strains, locus YLL041C, strain sdh2, hits give low values 1.01 | S. cerevisiae deletion strains, locus YLR027C, strain aat2, hits give low values 1.02 | S. cerevisiae deletion strains, locus YLR039C, strain RIC1, hits give low values 0.994 | S. cerevisiae deletion strains, locus YLR058C, strain SHM2, hits give low values 1.01 | S. cerevisiae deletion strains, locus YLR102C, strain apc9, hits give low values 1.01 | S. cerevisiae deletion strains, locus YLR113W, strain HOG1, hits give low values 1.03 | S. cerevisiae deletion strains, locus YLR221C, strain rsa3, hits give low values 1.01 | S. cerevisiae deletion strains, locus YLR258W, strain gsy2, hits give low values 1.03 | S. cerevisiae deletion strains, locus YLR262C, strain YPT6 (second series), hits give low values 0.996 | S. cerevisiae deletion strains, locus YLR262C, strain YPT6, hits give low values 0.997 | S. cerevisiae deletion strains, locus YLR268W, strain sec22, hits give low values 1.04 | S. cerevisiae deletion strains, locus YLR320W, strain mms22, hits give low values 1.03 | S. cerevisiae deletion strains, locus YLR330W, strain CHS5, hits give low values 1.01 | S. cerevisiae deletion strains, locus YLR342W, strain FKS1 (second series), hits give low values 1.01 | S. cerevisiae deletion strains, locus YLR342W, strain FKS1, hits give low values 1.01 | S. cerevisiae deletion strains, locus YLR357W, strain rsc2, hits give low values 1.02 | S. cerevisiae deletion strains, locus YLR370C, strain arc18, hits give low values 1.02 | S. cerevisiae deletion strains, locus YLR371W, strain rom2, hits give low values 1.03 | S. cerevisiae deletion strains, locus YLR384C, strain iki3, hits give low values 1 | S. cerevisiae deletion strains, locus YLR418C, strain cdc73, hits give low values 1.05 | S. cerevisiae deletion strains, locus YML016C, strain PPZ1, hits give low values 1.01 | S. cerevisiae deletion strains, locus YML032C, strain rad52, hits give low values 1.01 | S. cerevisiae deletion strains, locus YML120C, strain ndi1, hits give low values 1.03 | S. cerevisiae deletion strains, locus YML124C, strain tub3, hits give low values 1.02 | S. cerevisiae deletion strains, locus YMR058W, strain fet3, hits give low values 1.03 | S. cerevisiae deletion strains, locus YMR078C, strain ctf18, hits give low values 1.02 | S. cerevisiae deletion strains, locus YMR125W, strain sto1, hits give low values 0.999 | S. cerevisiae deletion strains, locus YMR129W, hits give low values 1.03 | S. cerevisiae deletion strains, locus YMR205C, strain PFK2, hits give low values 1.02 | S. cerevisiae deletion strains, locus YMR223W, strain ubp8, hits give low values 1.01 | S. cerevisiae deletion strains, locus YMR231W, strain pep5, hits give low values 1.01 | S. cerevisiae deletion strains, locus YMR263W, strain SAP30, hits give low values 1.02 | S. cerevisiae deletion strains, locus YMR307W, strain GAS1, hits give low values 1 | S. cerevisiae deletion strains, locus YNL067W, strain RPL9B, hits give low values 1.02 | S. cerevisiae deletion strains, locus YNL071W, strain lat1, hits give low values 1 | S. cerevisiae deletion strains, locus YNL128W, strain TEP1, hits give low values 1.03 | S. cerevisiae deletion strains, locus YNL153C, strain GIM3, hits give low values 1.02 | S. cerevisiae deletion strains, locus YNL183C, strain NPR1, hits give low values 0.974 | S. cerevisiae deletion strains, locus YNL209W, strain ssb2, hits give low values 1.01 | S. cerevisiae deletion strains, locus YNL233W, strain BNI4, hits give low values 1.03 | S. cerevisiae deletion strains, locus YNL248C, strain rpa49, hits give low values 1.03 | S. cerevisiae deletion strains, locus YNL250W, strain rad50, hits give low values 1.03 | S. cerevisiae deletion strains, locus YNL271C, strain bni1, hits give low values 1.01 | S. cerevisiae deletion strains, locus YNL298W, strain CLA4, hits give low values 1.01 | S. cerevisiae deletion strains, locus YNL307C, strain MCK1, hits give low values 1.03 | S. cerevisiae deletion strains, locus YNL322C, strain KRE1 (second series), hits give low values 1 | S. cerevisiae deletion strains, locus YNL322C, strain KRE1, hits give low values 1.01 | S. cerevisiae deletion strains, locus YNR049C, strain mso1, hits give low values 1.04 | S. cerevisiae deletion strains, locus YNR052C, strain pop2, hits give low values 1.01 | S. cerevisiae deletion strains, locus YOL006C, strain TOP1, hits give low values 1.04 | S. cerevisiae deletion strains, locus YOL012C, strain htz1 0.788 | S. cerevisiae deletion strains, locus YOL147C, strain pex11, hits give low values 1.01 | S. cerevisiae deletion strains, locus YOR001W, strain rrp6, hits give low values 1.05 | S. cerevisiae deletion strains, locus YOR061W, strain CKA2, hits give low values 1.02 | S. cerevisiae deletion strains, locus YOR069W, strain VPS5, hits give low values 1.01 | S. cerevisiae deletion strains, locus YOR070C, strain gyp1, hits give low values 1.01 | S. cerevisiae deletion strains, locus YOR080W, strain dia2, hits give low values 1 | S. cerevisiae deletion strains, locus YOR083W, strain WHI5, hits give low values 1 | S. cerevisiae deletion strains, locus YOR106W, strain vam3, hits give low values 0.999 | S. cerevisiae deletion strains, locus YOR136W, strain idh2, hits give low values 1.02 | S. cerevisiae deletion strains, locus YOR144C, strain elg1, hits give low values 1.02 | S. cerevisiae deletion strains, locus YOR184W, strain ser1, hits give low values 1.03 | S. cerevisiae deletion strains, locus YOR231W, strain MKK1, hits give low values 1.04 | S. cerevisiae deletion strains, locus YOR265W, strain rbl2, hits give low values 1.03 | S. cerevisiae deletion strains, locus YOR270C, strain vph1, hits give low values 1.1 | S. cerevisiae deletion strains, locus YOR290C, strain snf2, hits give low values 1.02 | S. cerevisiae deletion strains, locus YOR316C, strain cot1, hits give low values 1.02 | S. cerevisiae deletion strains, locus YPL051W, strain arl3, hits give low values 1.02 | S. cerevisiae deletion strains, locus YPL055C, strain LGE1, hits give low values 1.06 | S. cerevisiae deletion strains, locus YPL078C, strain atp4, hits give low values 1.02 | S. cerevisiae deletion strains, locus YPL106C, strain sse1, hits give low values 1.01 | S. cerevisiae deletion strains, locus YPL240C, strain hsp82, hits give low values 1.01 | S. cerevisiae deletion strains, locus YPL241C, strain CIN2, hits give low values 1 | S. cerevisiae deletion strains, locus YPL256C, strain CLN2, hits give low values 1.03 | S. cerevisiae deletion strains, locus YPR119W, strain clb2, hits give low values 1.01 | S. cerevisiae deletion strains, locus YPR141C, strain kar3, hits give low values 1.02 | S. cerevisiae deletion strains, locus YPR163C, strain tif3, hits give low values 1.02 | S. cerevisiae deletion strains, locus YPR167C, strain met16, hits give low values 1.02 | S. cerevisiae deletion strains, strain wtn01, hits give low values 1.03 | S. cerevisiae strains, strain wild type, hits give low values 1.02
